Cycloheximide cs – affects cycloheximide protein synthesis inhibition readout, counter-screen; cell reporter, cycloheximide protein synthesis inhibition counterscreen; max response, %; hit rate 12% among 300,000; in the data active means max response mostly above about 13%, no sharp cut-off; inactive means mostly below about 14%; further: read at 38.3 µM for the half of the compounds with a filed dose; 0% is about no effect
Pf growth 96h – inhibits malaria parasite growth, 96 h; P. falciparum luciferase reporter growth, 96 h; Potency, µM (highest dose often 28.7 µM), inactives show top-dose activity change, negative = inhibition, actives largely listed as inhibitors; hit rate 6.9% among 320,000; further: potency means the concentration at half of the fitted maximal effect; on the % scale 0 is the no-effect control and ±100 the full control effect
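Luminescence readout: decreased luciferase signal marks inhibited growth of reporter-expressing P. falciparum in infected red cells (2% hematocrit, 0.05% parasitemia final), exposed to compound two generations (96 h, 37 C, 5% CO2).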
Shiga toxin inh – inhibitors of Shiga toxin in Vero cells | inhibition, % at 38.7 µM | hit rate 9.2% among 290,000 | Vero cells, Shiga toxin protein synthesis inhibition reporter; in the data active means inhibition mostly above about 28%, no sharp cut-off; inactive means mostly below about 43%; further: 0% is about no effect
AMA1-RON2 inh – inhibitors of Plasmodium falciparum AMA1-RON2 interaction | AlphaScreen AMA1-biotinylated RON2 peptide binding | Potency, µM (top dose mostly 58.2 µM), without a hit: top-dose activity change, negative = inhibition, actives largely listed as inhibitors | hit rate 0.2% among 360,000 | AID 720542;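 further: potency means the concentration at half of the fitted maximal effect; 0% = vehicle wells and -100% = peptide control; nearly all actives have a fitted effect of over 45% in size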
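AMA1 (3D7) with his tag at 25 nM final met compounds first, then biotinylated RON2 peptide at 25 nM; detection used donor plus acceptor beads, 10 µg/mL apiece, read by AlphaScreen after 30 min at room temperature.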
Pf growth 48h – P. falciparum growth inhibition at 48 hours (one generation). P. falciparum luciferase growth in erythrocytes, 48 h. Potency, µM (top dose mostly 28.7 µM), for the others: at the top dose activity change, negative = inhibition, usual class: inhibitors. hit rate 5.9% among 310,000. AID 504832; further: potency means the concentration at half of the fitted maximal effect; on the % scale 0 is the no-effect control and ±100 the full control effect
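Luciferase-expressing parasites in RBCs, 2% Hct / 0.1% parasitemia final; RPMI 1640 + 0.5% Albumax; 37 C, 5% CO2, one generation; luminescence read-out, lower signal = inhibition.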
HCV inh – HCV inhibition | Huh7.5.1 HCVcc-Cre infection, luciferase reporter, 44 h | Potency, µM (titrated, usually from 41.8 µM), for inactives: at the highest dose activity change, negative = inhibition, hits mostly inhibitors | hit rate 3.4% among 340,000 | AID 651820; further: potency means the concentration at half of the fitted maximal effect; on the % scale 0 is the no-effect control and ±100 the full control effect
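Infectious HCVcc-Cre (~0.5 moi) was added to cells just after compound, with cells seeded 4 h earlier at 1,000 per well. Luciferase activity after 44 h culture reported infection; substrate was incubated 15 min at room temperature before reading.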
Active calls of the source: *; ? = inconclusive; . = no result given; [ ] = dose if it differs, or a comment. Sampled rows, rich in hits. Any-hit rate of the full collection: about 21%. Unless noted, the call rests on the fitted dose curve; in most records, active means well fitted curve in the direction sought with a large enough effect; inconclusive means small, poorly fitted or top-dose-only effect, or another doubt; inactive means no such curve, though single readings can be large; an effect the other way counts as inactive or inconclusive.

SMILES	Cycloheximide cs	Pf growth 96h	Shiga toxin inh	AMA1-RON2 inh	Pf growth 48h	HCV inh
Cc1ccc(NC(=O)NCc2ccc3[nH]c(C)cc3c2)cc1	45	56%	41*	-3%	-12%	?
Cc1ccc(Cn2c(SCC(C)C)nc3c2c(=O)[nH]c(=O)n3C)cc1	-5	.	-4	-9%	0%	-15%
Cc1cccc(N=C2Sc3nc4c(C)c(C)ccc4cc3CN2CCN2CCOCC2)c1	10	7.4µM*	-12	-17%	12µM*	13µM*
CCN(CC)CCNC(=O)CCc1c(C)nc2c(c(C)nn2-c2ccc(C)c(C)c2)c1C	-3	23%	-5	-9%	13µM*	7.1µM*
Cc1oc2c(CN3CCCC3)c(O)ccc2c(=O)c1-c1ccc(Cl)cc1	1	-2%	28	4%	?	-3%
Fc1ccc(/C=N/Nc2ccccn2)cc1	62*	142%	68*	12%	130%	-2%
Brc1ccc(-c2nc(-c3ccncc3)no2)cc1	7	5%	25	3%	94%	1%
Cc1ccc(CNC(=O)/C=C/c2ccc(S(=O)(=O)NCc3ccco3)cc2)cc1	21*	?	40*	20%	-15%	?
CCCOc1ccc(C(=O)Nc2ccc(NC(=O)c3cccs3)cc2)cc1	13	-21%	49*	-4%	3%	12%
CCOc1ccc(C(=O)C(C)OC(=O)c2nc(Cl)ccc2Cl)cc1 (stereo not drawn)	.	93%	.	1%	23%	30%
O=CNc1cc(-c2cccc(F)c2)cn2c(-c3ccc(F)c(Cl)c3)cnc12	.	.	.	31%	.	.
CCC(=O)Nc1cccc(NC(=O)c2ccc3c(c2)OCO3)c1	19*	270%	61*	-6%	55%	?
O=C(Nc1nnc(SCC(=O)N2CCCc3ccccc32)s1)c1ccc2ccccc2c1	37*	-5%	58*	-8%[2.32 µM]	22%	-14%
COc1cccc(C(=O)OCC(=O)NCCC2=CCCCC2)c1	.	.	.	-8%	.	3%
COc1cc2c(c(OC)c1OC)-c1ccc(OC)c(=O)cc1C(NC(=O)c1ccccc1)CC2 (stereo not drawn)	.	.	.	16%	.	13%
C=CCN(CC=C)Cc1cc(=O)oc2cc(OC)ccc12	.	.	.	8%	.	.
Nc1ncnc(Oc2cccc3cccnc23)c1[N+](=O)[O-]	-2	53%	-2	59%	?	18%
C#CCOCCOCCOCCNc1nc(N2CCN(C(=O)Cn3cc(CCCCN)nn3)CC2)nc(N2CCN(C(=O)[C@H](C)n3cc(CCCN=C(N)N)nn3)CC2)n1	-4	0.12µM*	-12	.	-8%	-5%[8.37 µM]
CCN(CC(=O)Nc1c(F)cccc1F)C(=O)/C=C/c1ccc(Br)s1	.	-1%	.	4%	-5%	3%
COc1ccc(-c2noc(CCCC(=O)NCC3CCCO3)n2)cc1 (stereo not drawn)	2	?	29	-5%	2%	-23%
COc1ccc(/C=C2/SC(=O)N(CCNC(=O)CC(NC(C)=O)c3ccccc3)C2=O)cc1 (stereo not drawn)	21*	?	29	-4%	40%	-2%
COc1cccc(C(=O)CSc2nccn2C)c1	31*	12µM*	97*	0%	77%	-3%
O=C(OCC1OC2OC3(CCCCC3)OC2C2OC3(CCCCC3)OC12)c1ccccc1 (stereo not drawn)	0	?	-8	4%	?	-3%
Cc1ccc(S(=O)(=O)N2CCCCC2)cc1NC(=O)c1ccc(Br)o1	.	?	.	-4%	7.4µM*	-26%
COc1cccc(C(=O)Nc2c[nH]c(=O)[nH]c2=O)c1	0	29%	-1	18%	66%	-5%
SMILES	Cycloheximide cs	Pf growth 96h	Shiga toxin inh	AMA1-RON2 inh	Pf growth 48h	HCV inh
CCn1cc(CN2CCc3c([nH]c4ccccc34)C2c2cccc(OC)c2OC)c(C)n1 (stereo not drawn)	1	0%	28	-24%	12µM*	-6%
COc1ccc(S(N)(=O)=O)cc1C(=O)OCC(=O)N1CCCC(C)C1 (stereo not drawn)	.	.	.	-8%	.	3%
COc1cc(-c2ccccc2)[nH]c(=S)n1	.	7.4µM*	.	107%	35%	-2%
COCc1nc2sc3c(c2c(=O)[nH]1)CCCC3	17*	18%	22	-10%	6%	5%
O=C(CC1=NCCNC(c2ccccc2)C1)c1ccccc1O (stereo not drawn)	32*	?	36*	15%	2%	24%
CCOC(=O)N(C)c1c(CC)nc2c(OCc3ccc(S(C)(=O)=O)cc3)cccn12	.	.	.	2%	.	.
COc1ccc(-c2nc(C#N)c(N3CCCCCC3)o2)cc1OC	8	.	-9	0%	-17%	10µM*
COCCN(Cc1ccc(OC)cc1)c1c(C)nc2ccc(C(=O)NCCc3c[nH]c4ccccc34)cn12	.	.	.	-26%	.	.
CC1(C)CC(=O)c2cnc(NC(=O)CSc3nc4ccccc4o3)nc2C1	16*	25%	55	-3%	45%	-1%
CCOC(=O)c1c(NC(=O)C2CCCO2)sc2c1CCC2 (stereo not drawn)	-3	45%	31	-4%	10%	?
COc1ccc(N2CC(C(=O)Nc3ccccc3C(=O)NCc3ccco3)CC2=O)cc1 (stereo not drawn)	-1	-16%	-6	-8%	?	-20%
Cc1ccc(S(=O)(=O)N2C[C@H]3C(=O)C[C@@H](c4ccccc4)N(S(=O)(=O)c4ccc(C)cc4)[C@H]3C[C@H]2c2ccc(Cl)cc2)cc1	.	.	.	2%	.	.
CCOC(=O)N(C)C[C@@H]1OCc2ccccc2-c2c(n(C)c3ccccc23)C(=O)N([C@H](C)CO)C[C@H]1C	.	.	.	4%	.	.
CCOC(=O)C1(C)CCN1C(=O)c1cc(F)ccc1C (stereo not drawn)	.	.	.	2%	.	.
COc1ccccc1C(O)Cc1nc2ccccc2n1C (stereo not drawn)	63*	-25%	108*	19%	.	-13%
COc1cccc(NC(=O)N2CCCC2C(=O)Nc2cc(C)ccc2OC)c1 (stereo not drawn)	-3	-18%	-7	6%	-11%	-3%
CC(C)(C)NC(=O)COC(=O)c1ccccc1Nc1ccc(SC(F)F)cc1	55*	?	67*	1%[11.6 µM]	?	?
Cc1cc(C(=O)Nn2c(-c3ccc(Br)cc3)nc3ccccc3c2=O)ccc1[N+](=O)[O-]	-3	8%	-7	3%	-6%	-9%
Cc1cccc(NC(=O)NC2CCCCCCC2)c1	41*	43%	93*	-6%	60%	-8%
Cc1cc(C)c(C#N)c(SCc2cn3ccccc3n2)n1	15*	?	33	-2%	15%	?
CCOC(=O)c1[nH]c2c(c1-c1ccccc1)C(=O)CC(c1ccccc1)C2 (stereo not drawn)	41*	?	54*	0%	-23%	-7%[8.37 µM]

Compound activity (PubChem)
